Assay outcomes (PubChem)
A selection: hits, their analogues and other compounds. The true share with any hit is near 21%.
Shiga toxin inh – inhibitors of Shiga toxin in Vero cells. 290,000 compounds, 9.2% hits. inhibition, % at 38.7 µM. Vero cells, Shiga toxin protein synthesis inhibition reporter; in the data active = inhibition mostly above about 28%, no sharp cut-off; inactive = mostly below about 43%
Pf growth 96h – P. falciparum growth inhibition at 96 hour, primary screen for plastid delayed-death inhibitors | P. falciparum luciferase reporter growth, 96 h | Potency, µM (highest dose often 28.7 µM), hits mostly inhibitors | 320,000 compounds, 6.9% hits
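Compounds incubated with erythrocytes infected by luciferase-expressing P. falciparum (2% hematocrit, 0.05% parasitemia final) for 96 hours, 37 C in 5% CO2. Growth inhibition scored as decreased luciferase luminescence.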
Pf growth 48h – P. falciparum growth inhibition at 48 hours (one generation); Potency, µM (top dose mostly 28.7 µM), usual class: inhibitors; AID 504832; P. falciparum luciferase growth in erythrocytes, 48 h; 310,000 compounds, 5.9% hits
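Here the parasites carry a stable luciferase gene and grow inside erythrocytes in Albumax-based RPMI medium with compound for one erythrocytic cycle. Activity is scored as loss of luminescent signal.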
CHX counter – affects cycloheximide protein synthesis inhibition readout, counter-screen. 300,000 compounds, 12% hits. AID 2314. cell reporter, cycloheximide protein synthesis inhibition counterscreen. max response, %; in the data active = max response mostly above about 13%, no sharp cut-off; inactive = mostly below about 14%; note: read at 38.3 µM for the half of the compounds with a filed dose
Each line names hits and unclear results; the compound was inactive in the other large screens. Unless noted, calls come from the whole dose curve; as a rule, active = well fitted inhibition curve with a large enough effect; inconclusive = small, poorly fitted or top-dose-only effect, or another doubt; inactive = no such curve, though single readings can be large or run the other way.

CS(=O)(=O)N1N=C(c2ccc(Br)cc2)CC1c1ccc2c(c1)OCO2 (configuration not stated)	Shiga toxin inh 83, CHX counter 45
Cc1cc(C)nc(N2CCN(C(=O)CCC(=O)Nc3nnc(C(C)C)s3)CC2)n1	none
COc1ccc(/C=C/C(=O)c2ccc(Cl)cc2)c(OC)c1	Shiga toxin inh 80.0, CHX counter 43.3
CC(C)N1CCC(N2CCN(C3CCCC3)CC2CCO)CC1 (configuration not stated)	Pf growth 96h 13µM
Cc1c(Cl)c(C(=O)NNC(=S)Nc2ccc(F)cc2)nn1C	Shiga toxin inh 178.5, CHX counter 33.7
O=C(CCC(=O)N(CC(=O)NC1CCCC1)c1ccccc1F)Nc1nccs1	Pf growth 96h inconclusive
COc1ccc(C(=O)NC(=S)N2CCN(c3ccc([N+](=O)[O-])cc3)CC2)cc1	none
CC(C)(C)CC(=O)Nc1cc2c3c(c1)CCN3C(=O)CC2	none
CC(=O)OC/C=C(C)/C=C/C=C(C)/C=C/C1=C(C)CCCC1(C)C	none (no result: Pf growth 96h, Pf growth 48h)
COc1ccc(CNC(=O)c2noc(C(C)C)c2[N+](=O)[O-])cc1	Pf growth 96h 1.9µM
Cc1nc2ccccn2c1C(=O)NNC(=O)Nc1cccc(C(F)(F)F)c1	none
CN(C1CCCCC1)S(=O)(=O)c1ccc(S(=O)(=O)N2CCCC2)cc1	Pf growth 96h 1.7µM, Pf growth 48h inconclusive
Cc1sc2nc(SCc3ccccc3)n(Cc3ccco3)c(=O)c2c1C	none
COc1cccc(-c2c(C(=O)N/N=C(\C)COc3ccccc3)nnn2-c2nonc2N)c1	none
CCOC(=O)c1ccc2c(c1)nc(C1CCN(S(=O)(=O)c3cccs3)CC1)n2CC	Pf growth 96h 8.3µM, Pf growth 48h 10µM
Cc1nnsc1C(=O)NNC(=O)Nc1ccccc1	Pf growth 96h inconclusive
O=c1[nH]c2ccccc2cc1CN(Cc1cccnc1)S(=O)(=O)c1ccc([N+](=O)[O-])cc1	Pf growth 96h 4.7µM, Pf growth 48h inconclusive
CCOC(=O)C1(Cc2ccc(Cl)cc2)CCN(Cc2cn(CC)nc2C)CC1	none
CN(C(=O)CSC(=O)c1ccccc1)c1ccccc1	none
CCCCOc1ccc(C(=O)NCC2(c3ccccc3)CCOCC2)cc1	Pf growth 96h 10µM, Pf growth 48h inconclusive
CCCSc1nc(C)cc(C)c1S(=O)(=O)c1ccccc1C	Pf growth 96h inconclusive, Pf growth 48h inconclusive
Cn1cc(C(=O)NCc2ccc(F)cc2)c(=O)c2cc(S(=O)(=O)N3CCCCC3)ccc21	Pf growth 48h 15µM
Cc1ccc(Cl)c(NC(=O)CSc2n[nH]c(=O)n2C2CC2)c1Cl	Pf growth 96h inconclusive (no result: Shiga toxin inh, CHX counter)
COc1cc([N+](=O)[O-])ccc1NC(=S)Nc1cc(C(=O)OC(C)C)cc(C(=O)OC(C)C)c1	Pf growth 96h inconclusive, Pf growth 48h inconclusive
O=C(CC(Nc1cccc(Cl)c1Cl)C(=O)O)c1ccccc1 (configuration not stated)	Shiga toxin inh 102, CHX counter 57
O=[N+]([O-])c1ccc(N2CCCCC2)cc1	CHX counter 27
CC1CC(C)CN(S(=O)(=O)c2cccc3nsnc23)C1 (configuration not stated)	none
COc1ccc2cc(CCNC(=O)c3ccc(S(=O)(=O)N4CCCC4)cc3)c(=O)[nH]c2c1	Pf growth 96h 5.9µM, Pf growth 48h 13µM
Cc1cc(=O)oc2c(C)c(OCC(=O)NCCCN3CCOCC3)ccc12	none
CCn1nc(C(=O)OCC(=O)c2cc(C)n(Cc3cccs3)c2C)c2ccccc2c1=O	Shiga toxin inh 65.5, CHX counter 72.4
COc1ccc(C2=NN(C(=O)CCC(=O)O)C(c3ccccc3)C2)cc1 (configuration not stated)	Pf growth 96h inconclusive
COc1cccc(CNc2ccc(N3CCC(C)CC3)cc2)c1OC	Pf growth 96h inconclusive, Pf growth 48h 1.9µM
CCOc1ccccc1C(=O)Nc1cccc2cccnc12	Shiga toxin inh 19, Pf growth 96h inconclusive, Pf growth 48h inconclusive, CHX counter 20
Brc1ccc2ncnc(NCc3ccccc3)c2c1	Pf growth 48h inconclusive
CC1(C(=O)OCC(=O)Nc2ccc(C(N)=O)cc2)CC1(Cl)Cl (configuration not stated)	none
CCSc1nc2ccc(OC)cc2cc1C#N	none
CNc1nc(Oc2ccc(C(=O)OC)cc2)nc(SC)n1	Pf growth 48h 10.4µM
